Experimental data from ChEMBL document CHEMBL3988442, “University of Dundee, Small-Polar-MMV Screening Library” (2021).
For part of these data: Entries with a potency or affinity are not part of this list.

Experiments:
Set-up in all cases: scale not given: direction of the effect not stated beside the values
[1] = target: Protein translocase subunit SecA (Escherichia coli (strain K12)) (UniProt P10408); experiment: Assay to Identify E. coli SecA ATPase Inhibitors; assay type: functional; conditions: 30 µM
[2] = target: T1, Ubiquitin-activating enzyme e1, putative (Leishmania donovani (strain BPK282A1)) (UniProt E9BSI1); experiment: Leishmania donovani Ubiquitin Activating Enzyme (LdE1); assay type: functional; conditions: 30 µM
T1 sequence (whole entry): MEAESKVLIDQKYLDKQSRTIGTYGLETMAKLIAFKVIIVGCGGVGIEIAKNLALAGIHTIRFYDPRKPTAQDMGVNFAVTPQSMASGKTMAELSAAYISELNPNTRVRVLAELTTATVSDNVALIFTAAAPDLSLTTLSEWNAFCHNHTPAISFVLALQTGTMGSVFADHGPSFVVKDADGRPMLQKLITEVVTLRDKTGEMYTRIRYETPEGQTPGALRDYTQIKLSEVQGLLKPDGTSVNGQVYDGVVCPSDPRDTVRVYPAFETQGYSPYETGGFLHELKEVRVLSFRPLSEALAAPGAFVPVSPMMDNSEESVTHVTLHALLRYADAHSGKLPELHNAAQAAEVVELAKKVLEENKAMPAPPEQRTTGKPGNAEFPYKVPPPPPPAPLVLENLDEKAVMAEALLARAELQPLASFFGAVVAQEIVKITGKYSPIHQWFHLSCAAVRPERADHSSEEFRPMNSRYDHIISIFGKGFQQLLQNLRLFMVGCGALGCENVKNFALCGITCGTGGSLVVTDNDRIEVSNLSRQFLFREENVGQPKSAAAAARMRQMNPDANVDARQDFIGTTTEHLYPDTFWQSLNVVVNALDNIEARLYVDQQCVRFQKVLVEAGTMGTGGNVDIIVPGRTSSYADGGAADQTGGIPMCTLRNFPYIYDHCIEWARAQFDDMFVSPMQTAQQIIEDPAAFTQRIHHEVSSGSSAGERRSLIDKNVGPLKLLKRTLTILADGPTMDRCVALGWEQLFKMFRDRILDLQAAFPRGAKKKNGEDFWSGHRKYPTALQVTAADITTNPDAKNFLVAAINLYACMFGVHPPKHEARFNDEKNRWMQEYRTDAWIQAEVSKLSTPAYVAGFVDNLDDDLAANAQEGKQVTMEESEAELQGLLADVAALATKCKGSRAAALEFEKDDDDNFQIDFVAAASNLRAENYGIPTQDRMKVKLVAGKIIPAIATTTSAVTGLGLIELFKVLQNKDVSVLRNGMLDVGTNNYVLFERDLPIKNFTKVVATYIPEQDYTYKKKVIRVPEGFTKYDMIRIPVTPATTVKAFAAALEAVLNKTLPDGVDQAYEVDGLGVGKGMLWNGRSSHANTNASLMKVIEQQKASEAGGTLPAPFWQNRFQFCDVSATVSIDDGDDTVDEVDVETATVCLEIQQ

[3] = target: T2, Aspartate--tRNA(Asp/Asn) ligase (Mycobacterium tuberculosis (strain ATCC 25618 / H37Rv)) (UniProt P9WFW3); experiment: Assay for Asp RNA synthetase-1 from Mycobacterium tuberculosis; assay type: functional; conditions: 30 µM; also: in the data most compounds retested in dose-response had high values
T2 sequence (whole entry): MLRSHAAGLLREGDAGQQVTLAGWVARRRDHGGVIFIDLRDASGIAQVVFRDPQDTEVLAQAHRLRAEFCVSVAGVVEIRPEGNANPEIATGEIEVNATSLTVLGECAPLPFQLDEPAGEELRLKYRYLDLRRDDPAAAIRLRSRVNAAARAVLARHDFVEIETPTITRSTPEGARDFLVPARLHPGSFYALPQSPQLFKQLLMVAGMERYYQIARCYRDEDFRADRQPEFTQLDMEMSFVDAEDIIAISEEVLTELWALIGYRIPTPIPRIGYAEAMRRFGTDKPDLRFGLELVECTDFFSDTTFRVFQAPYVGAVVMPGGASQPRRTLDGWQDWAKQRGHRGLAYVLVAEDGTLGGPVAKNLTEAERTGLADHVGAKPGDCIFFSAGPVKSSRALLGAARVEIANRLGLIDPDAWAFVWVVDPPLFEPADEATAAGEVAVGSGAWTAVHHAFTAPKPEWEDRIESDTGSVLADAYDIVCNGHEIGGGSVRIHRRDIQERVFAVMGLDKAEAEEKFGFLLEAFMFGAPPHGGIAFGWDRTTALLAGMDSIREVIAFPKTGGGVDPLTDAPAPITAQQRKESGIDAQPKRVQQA

[4] = target: AMP-activated protein kinase, AMPK (Homo sapiens) (UniProt P54646+O43741+P54619+Q9UGJ0+Q9Y478+Q13131+Q9UGI9); experiment: AMP-dependent Kinase enzyme assay. An in vitro enzyme assay that detects ADP turnover that is directly proportional to AMPK activity. This uses naive AMPK that is activated during the assay with MK-8722; assay type: functional; conditions: 30 µM
[5] = target: Sialic acid-binding Ig-like lectin 9 (Homo sapiens) (UniProt Q9Y336); experiment: Hs-Siglec9 ALPHAscreen SOP 20170721; conditions: 10 µM
[6] = system: Trypanosoma cruzi; experiment: Trypanosoma cruzi phosphomannomutase and mannose-1-phosphate guanylyltransferase assay; assay type: functional; conditions: 10 µM
[7] = target: T3, Arginase-2, mitochondrial (Homo sapiens) (UniProt P78540); experiment: in vitro enzyme assay to detect the production of urea directly proportional to the activity of Arginase II; assay type: functional; conditions: 33.3 µM; also: in the data most compounds retested in dose-response had high values
T3 sequence (whole entry): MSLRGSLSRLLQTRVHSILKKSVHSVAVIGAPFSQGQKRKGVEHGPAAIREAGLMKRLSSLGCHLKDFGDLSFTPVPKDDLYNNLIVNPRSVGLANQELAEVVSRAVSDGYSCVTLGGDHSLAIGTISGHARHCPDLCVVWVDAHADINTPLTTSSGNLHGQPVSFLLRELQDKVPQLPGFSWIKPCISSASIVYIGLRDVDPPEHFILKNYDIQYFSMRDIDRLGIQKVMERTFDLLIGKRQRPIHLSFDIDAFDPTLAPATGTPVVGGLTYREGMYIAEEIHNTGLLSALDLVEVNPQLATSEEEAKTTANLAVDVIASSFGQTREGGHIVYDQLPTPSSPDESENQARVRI

[8] = target: T4, Proteasome subunit beta (Trypanosoma cruzi) (UniProt O96673); experiment: Trypanosoma cruzi proteasome chymotrypsin-like activity (TcProtChymo) assay.; also: in the data most compounds retested in dose-response had high values; assay type: functional; conditions: 9.37 µM
T4 sequence (whole entry): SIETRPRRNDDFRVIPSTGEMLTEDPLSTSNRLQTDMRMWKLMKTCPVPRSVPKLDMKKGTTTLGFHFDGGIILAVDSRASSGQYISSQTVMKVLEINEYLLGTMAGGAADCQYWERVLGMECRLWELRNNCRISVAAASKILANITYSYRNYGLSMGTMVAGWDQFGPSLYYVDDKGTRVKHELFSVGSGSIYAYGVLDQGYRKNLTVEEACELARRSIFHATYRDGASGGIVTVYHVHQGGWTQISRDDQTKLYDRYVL

[9] = organism: Homo sapiens; experiment: To identify inhibition of the IFN signalling (Jak-Stat) pathway via expression of an eGFP reporter gene under the control of an IFN-stimulated response element (ISRE) containing MxA promoter.; assay type: functional; conditions: 30 µM
[10] = target: Shiga toxin 2 (Escherichia coli O157:H7) (UniProt P09385+P09386); experiment: E. coli 0.157:H7 Shiga Toxin SOP - stx2 screening assay; assay type: functional; conditions: 30 µM
[11] = target: T5, Tyrosyl-tRNA synthetase, putative (Trypanosoma cruzi (strain CL Brener)) (UniProt Q4DSP6); experiment: Trypanosoma cruzi tyrosyl tRNA synthetase (TcYRS) _High Tyrosine SOP; assay type: functional; conditions: 30 µM; also: in the data most compounds retested in dose-response had high values
T5 sequence (whole entry): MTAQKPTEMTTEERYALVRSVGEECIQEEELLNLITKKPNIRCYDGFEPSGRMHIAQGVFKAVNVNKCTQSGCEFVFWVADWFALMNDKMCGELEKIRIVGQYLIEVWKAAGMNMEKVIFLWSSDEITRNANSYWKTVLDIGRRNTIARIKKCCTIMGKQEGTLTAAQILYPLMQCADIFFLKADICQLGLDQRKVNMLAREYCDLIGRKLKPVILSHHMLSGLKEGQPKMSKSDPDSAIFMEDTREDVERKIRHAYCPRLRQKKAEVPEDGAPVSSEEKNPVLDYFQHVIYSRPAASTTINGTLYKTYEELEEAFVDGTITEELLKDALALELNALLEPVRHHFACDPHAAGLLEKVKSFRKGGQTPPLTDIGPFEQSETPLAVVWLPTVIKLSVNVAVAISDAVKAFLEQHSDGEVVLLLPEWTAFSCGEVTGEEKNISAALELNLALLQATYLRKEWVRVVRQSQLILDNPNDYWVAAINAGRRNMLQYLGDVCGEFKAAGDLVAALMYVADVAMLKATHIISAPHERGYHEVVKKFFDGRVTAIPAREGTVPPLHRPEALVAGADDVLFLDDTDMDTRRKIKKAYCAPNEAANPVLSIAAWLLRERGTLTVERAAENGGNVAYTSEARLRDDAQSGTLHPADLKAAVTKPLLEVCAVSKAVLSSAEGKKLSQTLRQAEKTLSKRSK

[12] = target: T5, Tyrosyl-tRNA synthetase, putative (Trypanosoma cruzi (strain CL Brener)); experiment: Trypanosoma cruzi tyrosyl tRNA synthetase (TcYRS) SOP; assay type: functional; conditions: 30 µM
[13] = target: Chromo domain-containing protein 1 (Saccharomyces cerevisiae (strain ATCC 204508 / S288c) (Baker's yeast)) (UniProt P32657); experiment: ScCHD-1 Enzyme Inhibition Assay; assay type: functional; conditions: 30 µM; also: in the data most compounds retested in dose-response had high values
Chromo domain-containing protein 1 (Saccharomyces cerevisiae (strain ATCC 204508 / S288c) (Baker's yeast)), sequence (P32657 whole entry, the tested form may be a part): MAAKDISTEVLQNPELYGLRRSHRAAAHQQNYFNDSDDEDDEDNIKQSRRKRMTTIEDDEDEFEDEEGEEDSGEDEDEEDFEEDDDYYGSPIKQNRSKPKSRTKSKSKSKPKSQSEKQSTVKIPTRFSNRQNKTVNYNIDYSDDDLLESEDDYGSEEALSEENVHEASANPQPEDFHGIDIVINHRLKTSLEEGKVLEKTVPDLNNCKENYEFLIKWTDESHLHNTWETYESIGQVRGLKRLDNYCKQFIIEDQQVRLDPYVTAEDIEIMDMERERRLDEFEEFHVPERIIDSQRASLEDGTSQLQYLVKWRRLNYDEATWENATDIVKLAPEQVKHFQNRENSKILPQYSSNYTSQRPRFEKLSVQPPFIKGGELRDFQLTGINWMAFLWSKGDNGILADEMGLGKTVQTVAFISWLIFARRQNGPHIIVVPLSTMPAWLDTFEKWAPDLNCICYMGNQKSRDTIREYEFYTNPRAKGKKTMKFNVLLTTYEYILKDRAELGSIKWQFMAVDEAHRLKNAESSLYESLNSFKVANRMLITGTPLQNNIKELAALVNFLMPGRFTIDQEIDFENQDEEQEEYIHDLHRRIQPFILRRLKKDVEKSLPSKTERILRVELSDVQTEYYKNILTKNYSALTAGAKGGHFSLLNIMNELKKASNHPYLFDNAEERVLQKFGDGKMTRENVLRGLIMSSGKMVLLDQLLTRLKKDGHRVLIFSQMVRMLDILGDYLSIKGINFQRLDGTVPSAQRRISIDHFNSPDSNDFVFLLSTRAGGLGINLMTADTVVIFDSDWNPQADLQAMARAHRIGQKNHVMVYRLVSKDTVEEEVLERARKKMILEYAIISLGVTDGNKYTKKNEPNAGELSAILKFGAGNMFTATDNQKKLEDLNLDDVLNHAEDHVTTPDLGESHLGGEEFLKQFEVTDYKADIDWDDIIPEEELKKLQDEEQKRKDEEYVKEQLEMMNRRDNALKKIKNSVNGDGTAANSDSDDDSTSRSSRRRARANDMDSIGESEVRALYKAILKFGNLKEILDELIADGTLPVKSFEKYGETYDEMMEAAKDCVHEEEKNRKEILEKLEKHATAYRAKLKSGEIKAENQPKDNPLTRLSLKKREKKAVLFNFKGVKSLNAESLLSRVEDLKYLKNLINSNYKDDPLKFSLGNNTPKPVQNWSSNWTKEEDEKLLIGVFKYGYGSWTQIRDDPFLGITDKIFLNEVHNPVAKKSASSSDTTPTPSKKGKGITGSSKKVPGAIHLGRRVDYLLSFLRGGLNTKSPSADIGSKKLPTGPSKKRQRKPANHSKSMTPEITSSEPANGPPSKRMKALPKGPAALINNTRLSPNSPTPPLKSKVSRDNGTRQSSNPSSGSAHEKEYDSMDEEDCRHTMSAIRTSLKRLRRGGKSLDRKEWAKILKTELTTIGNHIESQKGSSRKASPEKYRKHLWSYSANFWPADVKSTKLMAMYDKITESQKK

Protein translocase subunit SecA (Escherichia coli (strain K12)), sequence (P10408 whole entry): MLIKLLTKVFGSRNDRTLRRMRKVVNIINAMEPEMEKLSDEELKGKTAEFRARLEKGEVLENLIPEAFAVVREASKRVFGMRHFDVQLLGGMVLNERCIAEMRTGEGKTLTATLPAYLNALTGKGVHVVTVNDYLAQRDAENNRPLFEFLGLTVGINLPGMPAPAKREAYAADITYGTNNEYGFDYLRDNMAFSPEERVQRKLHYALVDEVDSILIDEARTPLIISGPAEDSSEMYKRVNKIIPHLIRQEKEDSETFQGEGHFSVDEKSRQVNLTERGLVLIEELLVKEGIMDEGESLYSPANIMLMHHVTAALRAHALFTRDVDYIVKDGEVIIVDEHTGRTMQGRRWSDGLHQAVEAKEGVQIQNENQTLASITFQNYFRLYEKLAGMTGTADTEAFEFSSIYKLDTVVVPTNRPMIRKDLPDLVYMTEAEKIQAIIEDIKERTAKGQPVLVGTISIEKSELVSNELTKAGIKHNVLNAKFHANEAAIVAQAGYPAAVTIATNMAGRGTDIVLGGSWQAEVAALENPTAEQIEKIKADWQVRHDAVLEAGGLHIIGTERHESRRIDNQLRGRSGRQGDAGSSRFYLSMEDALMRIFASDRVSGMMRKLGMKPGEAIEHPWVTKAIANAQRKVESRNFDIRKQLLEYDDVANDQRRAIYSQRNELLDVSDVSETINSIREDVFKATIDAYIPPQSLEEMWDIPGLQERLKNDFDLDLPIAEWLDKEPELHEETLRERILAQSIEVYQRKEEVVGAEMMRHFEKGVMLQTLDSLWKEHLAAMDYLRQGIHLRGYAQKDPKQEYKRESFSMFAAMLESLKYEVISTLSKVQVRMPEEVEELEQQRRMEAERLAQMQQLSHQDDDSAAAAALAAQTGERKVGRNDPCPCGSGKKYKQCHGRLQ
Sialic acid-binding Ig-like lectin 9 (Homo sapiens), sequence (Q9Y336 whole entry): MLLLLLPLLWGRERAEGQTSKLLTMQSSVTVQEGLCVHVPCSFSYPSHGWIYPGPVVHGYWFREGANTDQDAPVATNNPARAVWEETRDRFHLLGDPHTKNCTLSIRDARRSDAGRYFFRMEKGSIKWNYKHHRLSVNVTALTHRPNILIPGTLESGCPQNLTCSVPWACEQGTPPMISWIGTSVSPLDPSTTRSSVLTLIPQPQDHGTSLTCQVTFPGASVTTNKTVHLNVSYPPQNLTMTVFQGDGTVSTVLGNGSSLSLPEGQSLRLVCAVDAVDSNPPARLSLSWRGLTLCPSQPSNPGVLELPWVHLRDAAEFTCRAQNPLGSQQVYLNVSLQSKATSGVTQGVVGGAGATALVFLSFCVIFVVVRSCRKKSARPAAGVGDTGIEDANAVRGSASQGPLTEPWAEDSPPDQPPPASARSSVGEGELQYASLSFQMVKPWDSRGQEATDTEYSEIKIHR

Row | Structure (SMILES) | Percent Effect [1] | Percent Effect [2] | Percent Effect [3] | Percent Effect [4] | Percent Effect [5] | Percent Effect [6] | Percent Effect [7] | Percent Effect [8] | Percent Effect [9] | Percent Effect [10] | Percent Effect [11] | Percent Effect [12] | Percent Effect [13]
1 | CCn1ccnc1CN1CCCN(C(=O)Cc2ccc(C)nc2)CC1 | -2.41% | 5.2% | 1.82% | 5.72% | 3.18% | 2.45% | 3.16% | 10.4% | -0.845% | 6.49% | -0.952% | 0% | -16.3%
2 | c1csc(CN2CC[C@H]3C[C@H](c4ccncn4)O[C@@H]3C2)c1 | 2.89% | 13% | 2.7% | 9.99% | -6.78% | -7.99% | 5.81% | 19.7% | 13.8% | -7.55% | 2.12% | 6.41% | -8.13%
3 | CN1CCCC(Cc2cncc(Br)c2)CC1 (configuration not stated) | -3.64% | 1.35% | -6.03% | 13.7% | -1.84% | 5.73% | 0.232% | 9.05% | -10.1% | -7.14% | 20.4% | 22.1% | -20.8%
4 | O=C(Nc1cccnc1)[C@H]1COC[C@H]2CN(C3CCCC3)C[C@H]21 | -5.23% | 8.11% | 5.33% | 1.79% | 1.44% | 2.15% | 3.33% | 10.2% | -5.51% | -10.3% | 4.95% | 11% | -4.54%
5 | CN(C)[C@@H]1CCN(C(=O)Cc2ccc(F)cc2)[C@H]1Cc1cnn(C)c1 | -0.511% | 13.3% | 7.04% | 9.81% | -9.25% | -4.72% | -1.63% | 12.8% | -1.72% | -6.42% | 3.19% | 6.41% | 1.98%
6 | Cc1noc(C)c1CN1CCOC2(CCCN(c3nccs3)C2)C1 (configuration not stated) | -8.9% | 8% | 7.92% | 26.5% | 1.44% | -6.18% | -56.1% | 2.91% | 21.7% | -14.3% | -7.29% | -30% | -4.72%
7 | COc1ccccc1OCC(=O)N1CCN(Cc2noc(C)n2)CC1 | -5.45% | 13.5% | 3.51% | -4.95% | 22% | 5.96% | 5.21% | 6.09% | 2.23% | 3.27% | 4.3% | 13.6% | -7.11%
8 | Cc1cc(CC(=O)N2CCN(CC3CC3)[C@@H]3CS(=O)(=O)C[C@@H]32)ccc1F | -1.82% | 6.94% | 3.29% | 35.7% | -0.65% | 0.0972% | 3.53% | 7.02% | -1.41% | 1.5% | 7.37% | -15.4% | -3.03%
9 | COc1cc(OC)c(C2SCC(=O)Nc3n[nH]cc32)cc1OC (configuration not stated) | -4.64% | 5.26% | 10.6% | 15.2% | 0.428% | -0.682% | -7.1% | 9.11% | 20.6% | 10.6% | 2.13% | 2.6% | -1.49%
